Unmarked numbers belong to inactive results. How the calls were made is not given here.

For this assay, the target named is Pantothenate synthetase (Mycobacterium tuberculosis (strain ATCC 25618 / H37Rv)) (UniProt P9WIL5). In words: Coupled enzyme confirmation of inhibitors against recombinant Mtb PanC (AID 375).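 Further: 0% = full reaction with vehicle and 100% = no enzyme background.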 Particulars: coupled enzyme assay; at 10 µM, stronger effect = higher value.
Chain of Pantothenate synthetase (Mycobacterium tuberculosis (strain ATCC 25618 / H37Rv)) (P9WIL5 whole entry, looked up): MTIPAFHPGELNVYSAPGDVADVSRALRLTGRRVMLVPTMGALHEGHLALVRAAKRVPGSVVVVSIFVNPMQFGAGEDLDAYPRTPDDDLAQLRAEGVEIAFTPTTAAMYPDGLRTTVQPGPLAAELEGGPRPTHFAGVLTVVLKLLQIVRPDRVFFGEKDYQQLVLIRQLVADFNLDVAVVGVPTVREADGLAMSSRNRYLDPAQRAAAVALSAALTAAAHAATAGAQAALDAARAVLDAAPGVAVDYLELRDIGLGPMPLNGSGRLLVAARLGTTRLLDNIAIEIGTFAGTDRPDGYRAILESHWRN
For the compound `OCCN(CCO)c1nc(N2CCCCC2)c2nc(N(CCO)CCO)nc(N3CCCCC3)c2n1`, the inhibition (usually how much of the control response was suppressed) is 0%.

Turning to `Cc1ccc(NC(=O)CSc2nnc(-c3ccccn3)n2C)cc1`, the inhibition is 1%.

Turning to `Cc1nc(C)c(C(=O)C2=C(O)C(=O)N(CCN3CCOCC3)C2c2cccnc2)s1` (configuration not stated), the inhibition was 13%.

As for `COc1cccc(N2CCN(Cc3cccnc3)CC2)c1`, the inhibition was 3%.

For the compound `COc1ccc(CC(=O)NCc2nnc(SCC(=O)Nc3nccs3)n2-c2ccccc2)cc1`, the inhibition is 0%.

`Nc1nc(N)c2nc(-c3ccccc3)c(N)nc2n1`: the inhibition is 0%.

`C=CCc1ccccc1OCCCCN1CCCC1`: the inhibition is 0%.

Consider `Cn1c(=O)n(Cc2ccccc2)c(=O)c2c1nc(NCC1CCCO1)n2Cc1ccccc1` (configuration not stated), for which the inhibition was 0%.

Take `Cc1ccc2c(c1)-c1c(cnn1CC(=O)NC(C)CCc1ccco1)CO2` (configuration not stated): the inhibition was 0%.

As for `O=C(CSc1nnc(COc2ccc(Cl)cc2)o1)OC1CCCCC1`, the inhibition was 0%.

Turning to `O=S(=O)(c1ccc2c(c1)OCCO2)N(Cc1ccc(F)cc1)Cc1nnc(-c2cccs2)o1`, the inhibition was 5%.

`COc1ccc(N2CCN(c3ncnc4c3cnn4-c3ccc(C)cc3C)CC2)cc1`: the inhibition is 8%.

Consider `Cc1cc(C(=O)COC(=O)CCc2nc3ccccc3s2)c(C)n1C`, for which the inhibition was 0%.

For the compound `Nc1sccc1C(=O)c1ccccc1`, the inhibition was 4%.

`CCCCn1nnc(NC(=O)Cc2ccc(Cl)cc2)n1`: the inhibition is 0%.

With `Cn1cc(C(=O)NC2CCCCCCC2)c(=O)c2cc(S(=O)(=O)N3CCCC3)ccc21`, the inhibition is 0%.

In the case of `O=C(N1CCN(c2ccccc2F)CC1)C12CC3CC(CC(C3)C1)C2`, the inhibition was 0%.

The record behind these values is PubChem BioAssay.
